# Reference: PubChem BioAssay (NCATS)
# Records with an inconclusive call do not appear. Entries that show only a call come without a potency. Calls of active or inactive are those of the source. Calls come from the whole dose curve; as a rule, active = well fitted curve in either direction with a large enough effect (not every such curve was filed as active); inconclusive = small, poorly fitted or top-dose-only effect, or another doubt; inactive = flat fitted curve, though single readings scatter.
# Target: Mitogen-activated protein kinase 10 (Mus musculus) (UniProt Q61831)
# Experiment: JNK3 AlphaScreen Assay (AID 530);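 note: kinase came from lysate of stimulated human HepG2 cells; signal reports phosphorylation of biotinylated GST-cJun 1-79 at Ser73 with 10 µM ATP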
# Conditions: JNK3 lysate, c-Jun phosphorylation; series mostly up to 57.1 µM; activity change, negative = inhibition: at the top concentration
# Summary of the method: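 qHTS format: compounds tested as titrations against IL-1beta/TNF-alpha-activated HepG2 lysate JNK3 with biotin-GST-cJun substrate and 10 uM ATP at room temperature. Loss of anti-phospho-cJun AlphaScreen signal indicates inhibition.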
SMILES,"activity change, negative = inhibition",Potency
COCC(=O)O[C@]1(CCN(C)CCCc2nc3ccccc3[nH]2)CCc2cc(F)ccc2[C@@H]1C(C)C,4.96% (inactive),
FC(F)(F)c1ccccc1-n1ccnc1,,inactive
O=C(CCNNC(=O)c1ccncc1)NCc1ccccc1,,inactive
CC(=O)Nc1nnc(S(N)(=O)=O)s1,-2.61% (inactive),
CC1=NS(=O)(=O)c2cc(Cl)ccc2N1,,inactive
Brc1c(NC2=NCCN2)ccc2nccnc12,-19.6% (inactive),
CC(C)[N+](C)(CCOC(=O)C1c2ccccc2Oc2ccccc21)C(C)C,,inactive
COc1cc(C(=O)OCCCN2CCCN(CCCOC(=O)c3cc(OC)c(OC)c(OC)c3)CC2)cc(OC)c1OC,,inactive
